# Results reported in PubChem BioAssay AID435030 (The Scripps Research Institute Molecular Screening Center, 2010).
# Out of some 330,000 compounds screened, about 940 (0.28%) were called active. For the sample, actives were picked, then their nearest neighbours and some compounds at random. A number with no mark means an inactive call. Rule as the data show it: active = inhibition above about 12%; inactive = the rest.
# Assay: reduced growth of AddAB-expressing E. coli cells – absorbance, AddAB inhibitor project, primary screen (AID 435030);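 also: 0% = vehicle wells of infected cells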
# Details: E. coli expressing H. pylori AddAB, at 11.9 µM, hits give high values
row,SMILES,inhibition
1,Cc1ccc(-c2nn(CCC#N)cc2C(=O)O)cc1C,2.06%
2,c1ccc2sc(N3CCNCC3)nc2c1,-0.09%
3,O=[N+]([O-])c1cnc2ccc3ccccc3c2c1,50.7% (active)
4,COc1ccc(S(=O)(=O)NCc2ccc(C(=O)N3CCC4(CC3)OCCO4)cc2)cc1,2.3%
5,C[C@]12CC[C@H](O)CC1=C([N+](=O)[O-])CC1C2CC[C@@]2(C)C1CC[C@@H]2O (stereo not given in full),1.39%
6,Cc1ccc(-n2c(-c3ccc([N+](=O)[O-])cc3)nc3ccccc3c2=O)cc1,0.16%
7,CCc1ccc(OCC(=O)N2CCN(CC(=O)Nc3ccccc3Cl)CC2)cc1,-0.08%
8,CN(C)S(=O)(=O)c1cc(C(=O)N2CCC(C(=O)O)(c3ccccc3)CC2)ccc1Cl,23.8% (active)
9,CCc1nc2ccccc2c(=O)n1-c1cccc(OC)c1,1.96%
10,C/C(=N/O)c1ccc2ccc3ccccc3c2c1,1.43%
